About 1,100 (1.7%) of roughly 63,000 compounds were called active. The entries come from a sample that favours actives as a whole. Results with a measured potency or affinity are listed apart. Unmarked numbers belong to inactive results.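 How the source made its calls: active means compounds whose percent cytotoxicity in the single-dose primary screen, scaled between solvent and toxic-drug controls, exceeds 50; inactive means the rest.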

This test is described as follows: cytotoxicity in KRAS-transformed pancreatic duct cells, primary screen, cell-based, fluorescence, HTS (AID 431).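 Further: 0% = DMSO solvent wells and 100% = doxorubicin-treated wells.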 Particulars: HPDE-C7K KRASV12 cells, Alamar Blue viability, 48 h; at 10 µM; hits give high values. In general terms: The colour change of resazurin is a common sign of viable cells or microbes.
With `CCn1c(SCC(=O)c2cc(OC)ccc2OC)nc2c1c(=O)n(C)c(=O)n2C`, the cytotoxicity is -4.8%.
Then `COc1ccc2nc3oc(C(=O)N4CCN(c5cccc(Cl)c5)CC4)cc3cc2c1`, with 25.9%.
For `Cc1cc(-c2ccccc2)c(C#N)c(SCC(N)=O)n1` the value was 0.4%; for `Cn1c(N2CCC(C(N)=O)CC2)nc2c1c(=O)n(Cc1ccc(Cl)cc1)c(=O)n2C`, 16.9%; for `CCOC(=O)C(NC(=O)c1ccccc1)=C1CCCCC1`, -19.2%.
For `Cc1ccc2c(c1)c1c3n2CCN(C(=O)C2CC2)C3CCC1` (stereo not drawn) the value was -2.9%.
For the compound `O=C(CN1CCCC1)N1c2ccccc2Sc2ccccc21`, the cytotoxicity was -4.5%.
Regarding `O=C(O)c1ccc(CS(=O)(=O)c2cccc(C(F)(F)F)c2)o1`, the cytotoxicity was 0.8%.
As to `CCCCCCOC(=O)C(C#N)c1nc2ccccc2nc1N1CCN(CC)CC1` (stereo not drawn), the cytotoxicity is 5.9%.
For `CCOc1ccc(-c2cc(C(=O)N3CCN(c4ccccn4)CC3)c3ccccc3n2)cc1` the value was 53% (active); for `COc1cccc2cc(C(=O)Nc3cccnc3N3CCOCC3)c(=O)oc12`, 7.3%.
Then `COc1ccc(CCNC(=O)c2ccncc2)cc1OC`, with -13.2%.
As to `CCCn1nnc(NC(=O)c2cc3ccccc3o2)n1`, the cytotoxicity is -13.2%.
For the compound `CC(C)C(=O)N1CCc2cc(-c3csc(N)n3)ccc21`, the cytotoxicity is -1%.
Consider `CCc1oc(C(=O)O)cc1CN(CC)CC`, for which the cytotoxicity was -3.6%.
For `COC(=O)CCC(=O)Nc1sc2c(c1C#N)CCCC2` the value was -6.7%; for `Cc1cccc2cc(CN(CCCO)C(=O)Nc3ccccc3Cl)c(=O)[nH]c12`, -2.4%; for `Cn1c(C(=O)Nc2ccc3c(c2)OCCO3)cc2c(=O)n(C)c3ccccc3c21`, 48.6%.
As to `CCOC(=O)C1=C(N2CCCCC2)c2cc3c(n2C1=O)CCCC3`, the cytotoxicity was 3.2%.
As for `Cc1ccc(CNC(=O)CCS(=O)(=O)c2ccc(Br)s2)o1`, the cytotoxicity is -4.2%.
For `N#Cc1ccc(CSc2nnc(-c3ccccn3)n2-c2ccccc2)cc1` the value was 10.8%.
Then `O=S(=O)(Cc1ccccc1)N1CCn2c(nc3ccccc32)C1`, with 9.3%.
As to `CCSc1sccc1C1C(C#N)=C(N)N(c2cccnc2)C2=C1C(=O)CC(C)(C)C2` (stereo not drawn), the cytotoxicity was 30.9%.
Then `C=Cn1ccnc1P(=S)(c1ccc2c(c1)c1ccccc1n2CC)c1nccn1C=C`, with 63.9% (active).
Then `O=C(Nc1ccccc1N1CCN(C(=O)c2ccccc2)CC1)c1cc2ccccc2o1`, with -7.4%; and `O=C(CSc1nnc(-c2ccccc2)o1)n1c2c(c3ccccc31)CCCC2`, with 69.9% (active).
For `CCC(=O)Nc1ccc(C(=O)n2nc(C)cc2C)cc1`, the cytotoxicity is 10.7%.
`Cc1cc(C)n(CNc2nc(C(F)(F)F)cs2)n1`: the cytotoxicity is -4.6%.
Consider `COc1ccc(OC)c(NC(=O)CSc2nnc(CNC(=O)COc3ccc(Cl)cc3)o2)c1`, for which the cytotoxicity was -3%.
For the compound `CC(C)Cc1nc(N2CCOCC2)c(C#N)c2c1CCC2`, the cytotoxicity was 64.8% (active).
For `O=C(CC(SCc1ccco1)c1ccc(O)cc1)c1cccs1` (stereo not drawn) the value was 57.7% (active).
Then `COc1ccc(C2=CC(c3c(C)nn(-c4ccccc4)c3Cl)n3nnnc3N2)cc1OC` (stereo not drawn), with 84.4% (active).
`CCn1c(SCC(=O)Nc2ccc(S(=O)(=O)Nc3ccccn3)cc2)nnc1-c1ccncc1`: the cytotoxicity is -0.6%.
For `Cc1cccc(C)c1NC(=O)CSc1nnc(-c2ccoc2C)n1C`, the cytotoxicity is -5.8%.
With `O=C(Nc1ccc(C(F)(F)F)cc1Cl)c1ccc(Cn2cc(Br)cn2)o1`, the cytotoxicity is 124% (active).
As for `CCOc1ccc(C2C=C(c3ccc(C)cc3)Nc3nnnn32)cc1` (stereo not drawn), the cytotoxicity is -11%.
Take `CN(C)CCNc1nc(-c2ccco2)c2c(c1C#N)CC(C)(C)OC2`: the cytotoxicity was -0.3%.
With `C=CCn1cnc2c(c1=O)c1nc3ccccc3nc1n2/N=C/c1cccc(OC)c1OC`, the cytotoxicity was 59.6% (active).
For `Cc1c(C(=O)OC2CCC(C)CC2)[nH]c2c1C(=O)CCC2` (stereo not drawn) the value was 0.1%.
Consider `COC(=O)C1(CCSC)NC(c2ccccc2OC)C2C(=O)N(C)C(=O)C21` (stereo not drawn), for which the cytotoxicity was 8%.
As for `CCOCCOC(=O)c1[nH]c2c(c1C)C(=O)CC(c1ccc(N(C)C)cc1)C2` (stereo not drawn), the cytotoxicity is 5.2%.
`CCOC(=O)c1c(C)[nH]c(C(=O)CSc2nnnn2-c2ccccc2)c1C`: the cytotoxicity was -2.7%.
For the compound `O=C1NC2(CCCCC2)N=C1c1ccccc1`, the cytotoxicity was 0.3%.
For `CCc1ccc(NC(=O)C2CC=CCC2C(=O)O)cc1` (stereo not drawn) the value was -3.7%.
For the compound `CN(C)CCC(=O)c1ccc(Cl)cc1`, the cytotoxicity is 13.3%.
With `COc1cc2nc(CC(C)C)n(NC(=O)c3ccccc3)c(=O)c2cc1OC`, the cytotoxicity was -0.2%.
For `C/C=C/Cn1c(SCc2ccc(Cl)cc2)nc2c1c(=O)[nH]c(=O)n2C` the value was 8.2%.
Then `CC1CCCCN1S(=O)(=O)c1ccc(NC(=O)c2cccs2)cc1` (stereo not drawn), with 57.2% (active); and `COc1ccc(N2CCN(C(=O)c3cn(C)c(=O)c4c3c3ccccc3n4C)CC2)cc1`, with 10.6%.
As to `CCCCCC/C(=N/O)c1ccccn1`, the cytotoxicity is 51.6% (active).
For `O=C(CSc1nnnn1C1CCCCC1)NCCc1ccccc1` the value was 4.8%; for `COC(=O)c1cc(=O)n(Cc2ccco2)c(=Nc2ccc(F)c(Cl)c2)s1`, 26.9%; for `CCOc1ccccc1Nc1ccc(C(=O)O)cc1NC(C)=O`, 0.6%.
Regarding `O=C(Nc1sc2c(c1C(=O)O)CCC2)c1cccs1`, the cytotoxicity is 5.8%.
Then `COCC(=O)Nc1sc2c(c1C(=O)OC)CCCC2`, with -0.8%; and `COC(=O)c1c(-c2cccs2)csc1NC(=O)CN1CCOCC1`, with 4.8%.
Consider `CCOC(=O)c1c(C)[nH]c(C)c1-c1ccccc1OC`, for which the cytotoxicity was -2.6%.
In the case of `CCOC(=O)CSc1nc2ccsc2c(=O)n1C1CCN(C(=O)OCC)CC1`, the cytotoxicity was 8%.
Consider `Cc1cc2c(c(=O)n1CCN(C)C)C(c1ccc(Br)cc1)C(C#N)=C(N)O2` (stereo not drawn), for which the cytotoxicity was 54.2% (active).
As for `CCCCOc1ccc(S(=O)(=O)Nc2cc(OC)ccc2OC)cc1`, the cytotoxicity was 32.5%.
In the case of `CC1Oc2ccccc2N(Cc2ccccc2F)C1=O` (stereo not drawn), the cytotoxicity was 3.3%.
Regarding `Cc1ccccc1Cn1ccc(NC(=O)c2cnn3c(C(F)(F)F)cc(-c4ccco4)nc23)n1`, the cytotoxicity was 42.2%.
Take `Cc1n[nH]c(C)c1S(=O)(=O)N1CCCC(C(=O)NC2CCCCC2)C1` (stereo not drawn): the cytotoxicity is -3.4%.
Then `CC(=O)c1c(N2CCCCC2)nc(=O)n(-c2ccccc2)c1C`, with -16.3%; and `Nn1c(-c2cccs2)nc2sc3c(c2c1=O)CCCC3`, with -1.9%; and `CSc1ccc2[nH]c(=O)cc(C)c2c1`, with -15.6%.
Then `Cc1cc(NC(=O)NC(=O)c2cccc(OC(F)(F)C(F)F)c2)n[nH]1`, with -3.6%.
`COc1ccc2nc(SCC(N)=O)[nH]c2c1`: the cytotoxicity is -17.7%.
For `CC(C)CNS(=O)(=O)c1ccc(CCC(=O)N2CCN(Cc3ccccc3)CC2)cc1`, the cytotoxicity is -1.6%.
As for `CCCc1ccc(Oc2cn[nH]c2-c2ccc(O)cc2O)cc1`, the cytotoxicity is 29.1%.
For `CCCCCN=Cc1c(C)[nH]n(-c2nc3ccccc3s2)c1=O` the value was 13.1%.
For the compound `CCOC(=O)c1cc(NC(=O)c2ccoc2C)cc(C(=O)OCC)c1`, the cytotoxicity is 15.5%.
On to `Cn1c(-c2ccc3c(c2)OCO3)cnc1NCc1ccc(Cl)cc1`, for which the cytotoxicity was 62.3% (active).
For `CCOC(=O)c1c(N)sc(C(=O)Nc2ccc3c(c2)OCO3)c1C` the value was 19.8%; for `O=C(Cn1c(=O)sc2ccccc21)Nc1ccccc1C(=O)O`, 18.1%; for `O=C(O)c1cc(NCc2c(F)cccc2Cl)ccc1N1CCOCC1`, -14.3%.
Then `Cc1ccc2oc(-c3ccc(NC(=O)c4ccc5c(c4)OCO5)cc3)nc2c1`, with 85.1% (active); and `Cc1noc(C)c1COC(=O)C1CC(O)CN1S(=O)(=O)c1ccc(Cl)cc1` (stereo not drawn), with -5.6%.
With `COc1ccc(NC(=O)CN2CCN(S(=O)(=O)c3ccc(C(C)C)cc3)CC2)cc1OC`, the cytotoxicity is -1.5%.
Then `COc1ccccc1N1CCN(CCC(=O)Nc2ccc3c(c2)OCO3)CC1`, with 7.5%; and `Cc1c(C(=O)O)[nH]c2c1C(=O)CC(c1ccccc1)C2` (stereo not drawn), with -8.9%.
For `CCCCN(CC)S(=O)(=O)c1ccc(C(=O)Nc2nnc(-c3ccccc3Cl)o2)cc1` the value was 58.3% (active); for `CCOC(=O)c1ccc(NC(=O)CCc2nc(-c3ccc(Cl)cc3)no2)cc1`, 0.1%; for `O=C(Oc1ccc2c(c1)OCO2)c1cccs1`, -6%.
Then `Nc1ccc(-n2c(N)c(C(=O)NCc3ccc4c(c3)OCO4)c3nc4ccccc4nc32)cc1`, with 35.9%; and `CCCn1c(SCC(=O)NCC2CCCO2)nc2c1c(=O)n(C)c(=O)n2C` (stereo not drawn), with 2.7%.
On to `Cc1cc(C)nc(NCCCc2ccccc2)n1`, for which the cytotoxicity was -12.4%.
Then `O=C(Nc1ncc(Cc2ccccc2)s1)c1cccs1`, with 4.6%.
Then `CCCC(c1nnnn1CC1CCCO1)N1CCN(c2cc(Cl)ccc2C)CC1` (stereo not drawn), with 61.1% (active).
Consider `CCCn1nnnc1SCC(=O)c1ccc(NC(C)=O)cc1`, for which the cytotoxicity is -3.8%.
With `Nc1nonc1C(=O)NCCN=Cc1cc(Cc2ccccc2)cc(Br)c1O`, the cytotoxicity was 82.8% (active).
For `O=c1oc(-c2cccs2)nc2sc3c(c12)CCC3` the value was 33%; for `COc1cc(C2CC(=O)c3c([nH]c(C(=O)OCCOC(C)C)c3C)C2)cc(OC)c1OC` (stereo not drawn), 5.8%.
For `CCOC(=O)Cc1nn2c(=O)cc(C)nc2s1` the value was -0.8%; for `Cc1ccc(Cl)cc1N(CC(=O)NC1CCCCC1)S(C)(=O)=O`, -5.9%; for `CCOc1ccc2nc(C(C)O)[nH]c2c1` (stereo not drawn), 5.3%.
For `CC(C)(C)Nc1ncnc2c1cnn2-c1ccccc1` the value was 17.2%; for `COc1ccc2c(c1)Cc1sc(NC(=O)c3cccs3)nc1-2`, -6.8%; for `C=CCn1c(SCC(=O)Nc2cc(C)ccc2C)nnc1-c1cnccn1`, -12.5%.
`COc1cccc2sc(Nc3nc(-c4ccccn4)cs3)nc12`: the cytotoxicity was 58.6% (active).
Then `CCN(CCNC(=O)C1CCCN(Cc2nc(-c3ccc(OC)cc3)oc2C)C1)c1ccccc1` (stereo not drawn), with 62.7% (active).
On to `CC(=O)N1CCc2ccc(C(=O)CN3CCN(c4cccc(C)c4C)CC3)cc21`, for which the cytotoxicity was -16.3%.
Then `Cc1onc(-c2ccccc2)c1C(=O)NCc1ccco1`, with 9%.

The values are drawn from PubChem BioAssay AID431 (Sanford-Burnham Center for Chemical Genomics, 2006).
